Sampled rows, rich in hits. Any-hit rate of the full collection: about 1.3%.
Ecoli WT expand – E. coli BW25113 growth inhibition, expanded screen; OD600 absorbance; growth inhibition, % at 100 µM; hit rate 0.15% among 98,000;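 active = growth inhibition above about 50% at one test dose, limit read from the data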;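 note: growth measured after 20 h incubation at 37 °C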
TNAP act DEA – activates human TNAP at intermediate phosphate acceptor concentration | P05186 | purified TNAP, CDP-star luminescence, 100 mM DEA, 30 min; stronger effect = higher value; scale: 0 levamisole-inhibited, 1 vehicle-only enzyme | activation factor at 20 µM | 64,000 tested, under 10 active;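 active = activation factor of at least 2 at 20 µM, relative to controls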
PLAP act – activates human placental alkaline phosphatase; hit rate 1.2% among 96,000; P05187; AID 696; purified PLAP enzyme, luminescent substrate read-out; stronger effect = higher value; activation fold at 20 µM; in the data active = activation fold above about 2
Target sequence (P05187 whole entry, looked up): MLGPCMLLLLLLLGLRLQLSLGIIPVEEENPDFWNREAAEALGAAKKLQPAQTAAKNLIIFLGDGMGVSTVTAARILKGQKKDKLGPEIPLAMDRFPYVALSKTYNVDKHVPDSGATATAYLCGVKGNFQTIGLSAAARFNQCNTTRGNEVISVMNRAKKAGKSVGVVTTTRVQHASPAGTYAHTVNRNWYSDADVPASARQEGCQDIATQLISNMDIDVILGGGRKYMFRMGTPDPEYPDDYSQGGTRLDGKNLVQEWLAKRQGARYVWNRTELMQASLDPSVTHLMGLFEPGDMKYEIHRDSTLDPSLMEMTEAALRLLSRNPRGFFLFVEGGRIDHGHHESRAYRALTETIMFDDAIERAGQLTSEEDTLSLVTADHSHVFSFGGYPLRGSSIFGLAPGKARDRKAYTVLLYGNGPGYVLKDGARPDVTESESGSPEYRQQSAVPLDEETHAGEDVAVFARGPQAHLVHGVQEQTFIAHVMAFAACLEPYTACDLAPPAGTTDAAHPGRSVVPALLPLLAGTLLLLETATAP
HePTP inh – inhibitors of human HePTP phosphatase; P35236; recombinant HePTP phosphatase activity, OD absorbance; inhibition, % at 20 µM; hit rate 0.64% among 110,000; AID 521; in the data active = inhibition above about 50%;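 note: plate controls were vehicle for no effect and reference inhibitor for full effect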
Active calls of the source: *; / = no result given.

SMILES	Ecoli WT expand	TNAP act DEA	PLAP act	HePTP inh
CC(NC(=O)Cc1c(F)cccc1Cl)C1CCCO1 (configuration not stated)	2.0	/	0.8	/
O=C1NN(c2ccccc2)C(=O)/C1=C/c1cccn1-c1ccc([N+](=O)[O-])cc1	/	/	/	102.8*
CCOC(=O)CCCCC(=O)c1[nH]c(=O)[nH]c1CSc1nc(C)cc(C)n1	-8.0	1	2*	8.4
Cc1n[nH]c(C)c1S(=O)(=O)N(CC(=O)Nc1ccc2c(c1)OCCO2)c1ccc(C(C)C)cc1	-3.0	1	2*	-12.7
CCOc1ccc(C2CC(c3ccc(CC)cc3)n3nc(N)nc3N2)cc1 (configuration not stated)	-2.0	1	1.3	1.5
COc1ccc(NCc2nnc(SCC(=O)Nc3cc(C(F)(F)F)ccc3Cl)o2)cc1	8.0	1	2.3*	6.5
O=C(c1sc2ccccc2c1Cl)N1CCC(Cc2ccccc2)CC1	/	/	/	8.0
C=CCn1c(NC(=O)c2cccs2)c(C(=O)OCC)sc1=S	/	/	/	8.3
Cc1nnc(-c2cnn(C)c2N)n1Cc1ccccc1F	-9.0	/	1	/
O=C(NC(NC(=S)Nc1ccccc1)C(Cl)(Cl)Cl)c1ccccc1F (configuration not stated)	/	/	/	4.2
CC(C)=C1C2CCC1C(C(=O)NCCc1ccccc1)C2C(=O)O (configuration not stated)	/	/	/	1.7
NC1=NC(=O)/C(=C/c2ccc(-c3cc([N+](=O)[O-])ccc3Cl)o2)S1	/	/	/	98.9*
O=C(O)COc1ccc(N2C(=O)c3ccc(C(=O)O)cc3C2=O)cc1	/	/	/	-5.8
CC(=O)c1sc(NC(=O)c2cc3c(C)nn(-c4ccccc4)c3s2)nc1C	-4.0	/	0.9	/
COc1cc(C=C2C(=O)NC(=S)NC2=O)ccc1OCc1ccc(C(=O)O)cc1	/	/	/	-15.6
O=C1/C(=C/c2cc([N+](=O)[O-])ccc2Cl)SC(=S)N1c1ccccc1	/	/	/	1.7
Cc1nnc(SCCN2C(=O)c3ccccc3C2=O)[nH]c1=O	6.0	/	0.8	/
O=C1C(C2=NC(C(=O)O)C3C(=O)N(c4ccc(Cl)cc4)C(=O)C23)=C(O)c2ccccc21 (configuration not stated)	6.0	/	1.5	/
CCC(C)NC(=O)CN1C(=O)CC(C)(C)S(=O)(=O)c2ccccc21 (configuration not stated)	7.0	1	0.9	-11.4
CCOc1cc(CNCCSc2nnnn2C)cc(Br)c1OCc1ccccc1	2.0	/	2*	/
CCCc1nnc(NC(=O)CSc2ncn[nH]2)s1	5.0	0.9	2.7*	7.5
CCc1nnc(NC(=O)C2CCCN(c3nc4ccccc4s3)C2)s1 (configuration not stated)	-2.0	1	1	2.8
CCOC(=O)c1c(NC(=O)CSc2nc3ccccc3s2)sc(C)c1C	-24.0	/	1.1	/
O=C1OC(/C=C/c2ccccc2)=NC/1=C/c1ccc(-c2ccc3c(c2)C(=O)NC3=O)o1	/	/	/	71.3*
O=c1cc(-c2ccc([N+](=O)[O-])cc2)nc2cc(-c3cccc(Cl)c3)[nH]n12	/	/	/	78.4*
SMILES	Ecoli WT expand	TNAP act DEA	PLAP act	HePTP inh
O=C(c1sc2ccccc2c1Cl)N1CCN(Cc2ccccc2)CC1	/	/	/	102.7*
CCNC(=O)CC1S/C(=N\N=C(/C)c2ccc([N+](=O)[O-])cc2)NC1=O (configuration not stated)	/	/	/	4.1
O=C(Nc1ccccc1NC(=O)NC1CCCCC1)NC1CCCCC1	-6.0	1	0.8	2.6
CC(=O)c1cccc(-c2ccc(/C=C3\C(=O)NC(=O)C(C#N)=C3C)o2)c1	/	/	/	71.6*
O=C(NC(NC(=O)c1ccco1)c1ccc(Br)cc1)c1ccco1	/	/	/	104.4*
O=c1cc(-c2ccccc2)[nH]n1-c1nc2ccccc2[nH]1	55.0*	1.2	2.1*	0.0
Cc1cc(N2C(=O)NC(=O)/C(=C\c3ccc(N(C)C)o3)C2=O)ccc1Br	/	/	/	-8.3
COc1cc(Cl)c(S(=O)(=O)NCc2ccccn2)cc1Cl	1.0	/	2.3*	/
CN(C(N)=S)c1ccccc1	-4.0	/	1	/
O=C1/C(=C\c2cc([N+](=O)[O-])cc(Br)c2O)SC(=S)N1c1cccc(Cl)c1	/	/	/	100.9*
CCN(CC)c1nc(-c2nn[nH]n2)nc(N(CC)CC)n1	1.0	1	1.2	-11.8
CCOC(=O)Cn1c2c(c(=N)c3c1CCC3)CCC2	5.0	0.9	0.9	10.4
O=C(Nc1nc2ccccc2[nH]1)C1CCCO1 (configuration not stated)	5.0	0.9	2.5*	4.9
O=C(COc1ccc(I)cc1)Nc1ccc2c(c1)oc1ccccc12	/	/	/	101.8*
O=C(O)c1cccc(N2C(=O)c3ccc(OCCOc4ccc5c(c4)C(=O)N(c4cccc(C(=O)O)c4)C5=O)cc3C2=O)c1	/	/	/	103.8*
COc1cccc(C(=O)/C=C/Nc2cc(C)ccc2O)c1	-7.0	1	2.9*	5.7
N#Cc1c(-c2ccco2)cc(-c2ccc(F)cc2)nc1N	-7.0	0.9	0.9	2.3
COc1cc(-n2c3nc4ccccc4nc3c3c(=O)n(Cc4ccco4)cnc32)cc(OC)c1OC	/	0.8	/	6.0
O=C(NC(NC(=S)Nc1ccc(Br)cc1)C(Cl)(Cl)Cl)c1ccccc1F (configuration not stated)	/	/	/	103.0*
CCOc1ccc(-c2nc(CSc3nnc(C)s3)cs2)cc1OC	8.0	/	2.1*	/

Bioassay records deposited in PubChem BioAssay by several laboratories.
